Experimental data taken from the supplement of paper PMC8728848.
Many of the other results were omitted from the sample, so the strongest signals are more common in it than they were.

Assays:
Test in all cases: glycan array binding signal (z-score within array); higher = stronger binding
Conditions in all cases: glycan notation: IUPAC condensed, linker removed
[1] = target: Fuc(a1-2)Gal(b1-4)GlcNAc(b1-3)Gal(b1-4)GlcNAc(b1-2)Man(a1-3)[Fuc(a1-2)Gal(b1-4)GlcNAc(b1-3)Gal(b1-4)GlcNAc(b1-2)Man(a1-6)]Man(b1-4)GlcNAc(b1-4)GlcNAc
Procedure, shortened: (§1)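 Arrays were curated from the Consortium for Functional Glycomics database, 3228 in total, and kept only where the protein sequence was available. Binding is expressed as a within-array Z-score. This score was averaged across arrays of the same protein sequence at different concentrations or buffers and across linkers, and negative values can be read as non-binding.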

[2] = target: Fuc(a1-2)Gal3S(b1-4)GlcNAc
Procedure, shortened: as §1

[3] = target: Fuc(a1-2)[Gal(a1-3)]Gal(b1-3)GlcNAc(b1-6)GalNAc
Procedure, shortened: as §1

[4] = target: Fuc(a1-2)[GalNAc(a1-3)]Gal(b1-3)GlcNAc(b1-3)GalNAc
Procedure, shortened: as §1

[5] = target: Fuc(a1-2)[GalNAc(a1-3)]Gal(b1-4)GlcNAc(b1-2)Man(a1-3)[Fuc(a1-2)[GalNAc(a1-3)]Gal(b1-4)GlcNAc(b1-2)Man(a1-6)]Man(b1-4)GlcNAc(b1-4)GlcNAc
Procedure, shortened: as §1

[6] = target: Fuc(a1-2)[GalNAc(a1-3)]Gal(b1-4)GlcNAc(b1-3)GalNAc
Procedure, shortened: as §1

[7] = target: Fuc(a1-3)[Gal(b1-4)]Glc6S
Procedure, shortened: as §1

[8] = target: Fuc(a1-3)[Gal(b1-4)]GlcNAc(b1-2)Man
Procedure, shortened: as §1

[9] = target: Fuc(a1-3)[Gal(b1-4)]GlcNAc(b1-6)GalNAc
Procedure, shortened: as §1

[10] = target: Gal(a1-4)Gal(b1-4)GlcNAc(b1-2)Man(a1-3)[Gal(a1-4)Gal(b1-4)GlcNAc(b1-2)Man(a1-6)]Man(b1-4)GlcNAc(b1-4)GlcNAc
Procedure, shortened: as §1

[11] = target: Gal(a1-4)Gal(b1-4)GlcNAc(b1-3)Gal(b1-4)Glc
Procedure, shortened: as §1

[12] = target: Gal(b1-3)GalNAc
Procedure, shortened: as §1

[13] = target: Gal(b1-3)GalNAc(b1-4)Gal(b1-4)Glc
Procedure, shortened: as §1

[14] = target: Gal(b1-3)GlcNAc(b1-3)Gal(b1-3)GlcNAc
Procedure, shortened: as §1

[15] = target: Gal(b1-3)[Fuc(a1-4)]GlcNAc
Procedure, shortened: as §1

[16] = target: Gal(b1-4)GlcNAc(b1-2)Man(a1-3)[Gal(b1-4)GlcNAc(b1-2)Man(a1-6)][GlcNAc(b1-4)]Man(b1-4)GlcNAc(b1-4)[Fuc(a1-6)]GlcNAc
Procedure, shortened: as §1

[17] = target: Gal(b1-4)GlcNAc(b1-2)[Gal(b1-4)GlcNAc(b1-4)]Man(a1-3)[Gal(b1-4)GlcNAc(b1-2)Man(a1-6)]Man(b1-4)GlcNAc(b1-4)GlcNAc
Procedure, shortened: as §1

[18] = target: Gal(b1-4)GlcNAc(b1-2)[Gal(b1-4)GlcNAc(b1-6)]Man(a1-6)[GlcNAc(b1-4)][Gal(b1-4)GlcNAc(b1-2)[Gal(b1-4)GlcNAc(b1-4)]Man(a1-3)]Man(b1-4)GlcNAc(b1-4)[Fuc(a1-6)]GlcNAc
Procedure, shortened: as §1

[19] = target: Gal(b1-4)GlcNAc(b1-3)Gal(b1-4)GlcNAc(b1-3)Gal(b1-4)GlcNAc(b1-3)Gal(b1-4)GlcNAc(b1-3)Gal(b1-4)GlcNAc(b1-2)Man(a1-3)[Gal(b1-4)GlcNAc(b1-3)Gal(b1-4)GlcNAc(b1-3)Gal(b1-4)GlcNAc(b1-3)Gal(b1-4)GlcNAc(b1-3)Gal(b1-4)GlcNAc(b1-2)Man(a1-6)]Man(b1-4)GlcNAc(b1-4)GlcNAc
Procedure, shortened: as §1

[20] = target: Gal(b1-6)Gal
Procedure, shortened: as §1

[21] = target: Gal3S(b1-3)GlcNAc
Procedure, shortened: as §1

[22] = target: Gal3S(b1-4)[Fuc(a1-3)]GlcNAc6S
Procedure, shortened: as §1

[23] = target: Gal6S(b1-4)Glc6S
Procedure, shortened: as §1

[24] = target: Gal6S(b1-4)GlcNAc
Procedure, shortened: as §1

[25] = target: GlcNAc(b1-2)Man(a1-3)[GlcNAc(b1-4)][GlcNAc(b1-2)Man(a1-6)]Man(b1-4)GlcNAc(b1-4)[Fuc(a1-6)]GlcNAc
Procedure, shortened: as §1

[26] = target: GlcNAc(b1-3)Gal(b1-4)GlcNAc(b1-3)Gal(b1-4)GlcNAc(b1-3)Gal(b1-4)GlcNAc(b1-2)[GlcNAc(b1-3)Gal(b1-4)GlcNAc(b1-3)Gal(b1-4)GlcNAc(b1-3)Gal(b1-4)GlcNAc(b1-6)]Man(a1-6)[GlcNAc(b1-3)Gal(b1-4)GlcNAc(b1-3)Gal(b1-4)GlcNAc(b1-3)Gal(b1-4)GlcNAc(b1-2)Man(a1-3)]Man(b1-4)GlcNAc(b1-4)[Fuc(a1-6)]GlcNAc
Procedure, shortened: as §1

[27] = target: GlcNAc(b1-3)Gal(b1-4)GlcNAc(b1-3)Gal(b1-4)GlcNAc(b1-3)Gal(b1-4)GlcNAc(b1-3)Gal(b1-4)GlcNAc(b1-2)Man(a1-3)[GlcNAc(b1-3)Gal(b1-4)GlcNAc(b1-3)Gal(b1-4)GlcNAc(b1-3)Gal(b1-4)GlcNAc(b1-3)Gal(b1-4)GlcNAc(b1-2)Man(a1-6)]Man(b1-4)GlcNAc(b1-4)GlcNAc
Procedure, shortened: as §1

[28] = target: GlcNAc(b1-3)Gal(b1-4)GlcNAc(b1-3)Gal(b1-4)GlcNAc(b1-3)Gal(b1-4)GlcNAc(b1-3)Gal(b1-4)GlcNAc(b1-2)[GlcNAc(b1-3)Gal(b1-4)GlcNAc(b1-3)Gal(b1-4)GlcNAc(b1-3)Gal(b1-4)GlcNAc(b1-3)Gal(b1-4)GlcNAc(b1-6)]Man(a1-6)[GlcNAc(b1-3)Gal(b1-4)GlcNAc(b1-3)Gal(b1-4)GlcNAc(b1-3)Gal(b1-4)GlcNAc(b1-3)Gal(b1-4)GlcNAc(b1-2)Man(a1-3)]Man(b1-4)GlcNAc(b1-4)[Fuc(a1-6)]GlcNAc
Procedure, shortened: as §1

[29] = target: Man(a1-2)Man(a1-2)Man(a1-6)[Man(a1-3)]Man
Procedure, shortened: as §1

[30] = target: Man(a1-2)Man(a1-6)[Man(a1-3)]Man(a1-6)[Man(a1-2)Man(a1-2)Man(a1-3)]Man(b1-4)GlcNAc(b1-4)GlcNAc
Procedure, shortened: as §1

[31] = target: Man(a1-3)[Man(a1-6)]Man(a1-6)[Man(a1-3)]Man
Procedure, shortened: as §1

[32] = target: Man(a1-6)Man
Procedure, shortened: as §1

[33] = target: Neu5Ac(a2-3)Gal(b1-4)GlcNAc(b1-3)Gal(b1-4)GlcNAc(b1-3)GalNAc
Procedure, shortened: as §1

[34] = target: Neu5Ac(a2-3)Gal(b1-4)GlcNAc(b1-3)Gal(b1-4)GlcNAc(b1-6)[Gal(b1-3)]GalNAc
Procedure, shortened: as §1

[35] = target: Neu5Ac(a2-3)Gal(b1-4)[Fuc(a1-3)]GlcNAc
Procedure, shortened: as §1

[36] = target: Neu5Ac(a2-3)Gal6S(b1-4)[Fuc(a1-3)]GlcNAc
Procedure, shortened: as §1

[37] = target: Neu5Ac(a2-6)Gal(b1-4)GlcNAc(b1-2)Man(a1-3)Man(b1-4)GlcNAc(b1-4)GlcNAc
Procedure, shortened: as §1

[38] = target: Neu5Ac(a2-6)Gal(b1-4)GlcNAc(b1-3)Gal(b1-4)GlcNAc(b1-6)[Gal(b1-3)]GalNAc
Procedure, shortened: as §1

[39] = target: Neu5Ac(a2-8)Neu5Ac(a2-3)[GalNAc(b1-4)]Gal(b1-4)Glc
Procedure, shortened: as §1

[40] = target: Neu5Ac(a2-8)Neu5Ac(a2-8)Neu5Ac(a2-3)Gal(b1-4)Glc
Procedure, shortened: as §1

[41] = target: Neu5Ac(b2-6)Gal(b1-4)GlcNAc
Procedure, shortened: as §1

[42] = target: Neu5Gc(a2-8)Neu5Gc(a2-3)Gal(b1-4)GlcNAc
Procedure, shortened: as §1

B1: Pwp3 (Candida glabrata) (protein)
chain: MGSSHHHHHHSSGLVPRGSHMASKNPVDFTTVCQFPDNFSKKPGFLATTARLGLWITGNSYKELLNYPGTFTLTTQQASTTTPNIQLRGTDLFTTIYGLTVYPLYLLVELQGYFVPTQSGMYTFSLTGSDDAAIIFIGNPSTFPCDAFKTWPQATANDITVTDSINPSRTLYMVKGVAYPLRIAYYNGLGNGVLNAAFTDPSGTKRTDWNGYIWQYDQCSTCTYK
glycan array binding signal (z-score) [1]: -0.363 | glycan array binding signal (z-score) [2]: -0.232 | glycan array binding signal (z-score) [3]: 4.02 | glycan array binding signal (z-score) [4]: -0.434 | glycan array binding signal (z-score) [5]: 3.9 | glycan array binding signal (z-score) [6]: 3.75 | glycan array binding signal (z-score) [7]: 5.3 | glycan array binding signal (z-score) [8]: -0.319 | glycan array binding signal (z-score) [9]: -0.516 | glycan array binding signal (z-score) [10]: -0.343 | glycan array binding signal (z-score) [11]: -0.304 | glycan array binding signal (z-score) [12]: -0.038 | glycan array binding signal (z-score) [13]: 4.7 | glycan array binding signal (z-score) [14]: 0.247 | glycan array binding signal (z-score) [15]: -0.246 | glycan array binding signal (z-score) [16]: -0.02 | glycan array binding signal (z-score) [17]: -1.19 | glycan array binding signal (z-score) [18]: -0.123 | glycan array binding signal (z-score) [19]: 3.73 | glycan array binding signal (z-score) [20]: -0.446 | glycan array binding signal (z-score) [21]: -0.36 | glycan array binding signal (z-score) [22]: -0.535 | glycan array binding signal (z-score) [23]: 6.29 | glycan array binding signal (z-score) [24]: 0.319 | glycan array binding signal (z-score) [25]: -0.195 | glycan array binding signal (z-score) [26]: 1.66 | glycan array binding signal (z-score) [27]: -0.439 | glycan array binding signal (z-score) [28]: 4.05 | glycan array binding signal (z-score) [29]: -0.335 | glycan array binding signal (z-score) [30]: -0.066 | glycan array binding signal (z-score) [31]: 4.4 | glycan array binding signal (z-score) [32]: -0.259 | glycan array binding signal (z-score) [33]: -0.424 | glycan array binding signal (z-score) [34]: 2.29 | glycan array binding signal (z-score) [35]: 0.139 | glycan array binding signal (z-score) [36]: -0.332 | glycan array binding signal (z-score) [37]: -0.617 | glycan array binding signal (z-score) [38]: 0.018 | glycan array binding signal (z-score) [39]: 4.12 | glycan array binding signal (z-score) [40]: -1.21 | glycan array binding signal (z-score) [41]: 0.194 | glycan array binding signal (z-score) [42]: 0.001
